# Data reported in the supplement of paper PMC10849652.
# The full data set covers some 8,800 targets. This sample favours those with a hit. About 0.5% of all pairs of compound and target were hits. Values without a mark were called inactive.
# How the values were obtained:
# Test in all cases: log2 fold change, soluble protein after heating vs DMSO (PISA); higher = thermal stabilisation; K562 lysate, 10 uM; active = over 0.2 and 3.5 SD of the protein, either way, in both replicates (recomputed)
# nilotinib = compound: Cc1cn(-c2cc(NC(=O)c3ccc(C)c(Nc4nccc(-c5cccnc5)n4)c3)cc(C(F)(F)F)c2)cn1 [nilotinib]
# How it was run: (§1)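 Thermal stability, expressed as log-two fold change relative to solvent controls, is given from duplicates. Crude K562 extract in PBS pH 7.4 with 1 mM MgCl2, at 1 mg/mL protein, was treated with 10 μM compound for 30 min and heated in aliquots for 3 min across 48°C-58°C. After pooling, adjustment to 0.5% NP-40 at 4°C and centrifugation at 21,000xg for 90 min, supernatant protein was measured by TMTpro 16plex LC-MS/MS with channel sums equalised.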
# [1] = compound: Cc1nc(Nc2n[nH]c3c2CN(C(=O)N[C@H](CN(C)C)c2ccccc2)C3(C)C)c2sccc2n1
# How it was run: as §1
# [2] = compound: Cc1ncc(-c2ccnc(Nc3ccc(S(C)(=O)=O)cc3)n2)n1C(C)C
# How it was run: as §1
# quisinostat = compound: Cn1cc(CNCC2CCN(c3ncc(C(=O)NO)cn3)CC2)c2ccccc21 [quisinostat]
# How it was run: as §1
# tipifarnib = compound: Cn1cncc1[C@@](N)(c1ccc(Cl)cc1)c1ccc2c(c1)c(-c1cccc(Cl)c1)cc(=O)n2C [tipifarnib]
# How it was run: as §1
# [3] = compound: NC(=O)Nc1cc(-c2cccc(F)c2)sc1C(=O)N[C@H]1CCCNC1
# How it was run: as §1
# [4] = compound: NC(=O)c1cnc(N[C@@H]2CCCC[C@@H]2N)nc1Nc1cccc(-n2nccn2)c1
# How it was run: as §1
# [5] = compound: NC1(c2ccc(-c3nc4ccn5c(=O)[nH]nc5c4cc3-c3ccccc3)cc2)CCC1
# How it was run: as §1
# [6] = compound: NCC(=O)Nc1ccc(-n2nc(C(F)(F)F)cc2-c2ccc3c(ccc4ccccc43)c2)cc1
# How it was run: as §1
# vorinostat = compound: O=C(CCCCCCC(=O)Nc1ccccc1)NO [vorinostat]
# How it was run: as §1
# silmitasertib = compound: O=C(O)c1ccc2c(c1)nc(Nc1cccc(Cl)c1)c1ccncc12 [silmitasertib]
# How it was run: as §1
# [7] = compound: O=C1NC(=O)C(c2cnc3ccccn23)=C1c1cn2c3c(cc(F)cc13)CN(C(=O)N1CCCCC1)CC2
# How it was run: as §1
# entospletinib = compound: c1cn2cc(-c3ccc4cn[nH]c4c3)nc(Nc3ccc(N4CCOCC4)cc3)c2n1 [entospletinib]
# How it was run: as §1
# dasatinib = compound: Cc1nc(Nc2ncc(C(=O)Nc3c(C)cccc3Cl)s2)cc(N2CCN(CCO)CC2)n1 [dasatinib]
# How it was run: as §1
# [8] = compound: Cn1cc(-c2ccc3c(c2)CCN3C(=O)Cc2cccc(C(F)(F)F)c2)c2c(N)ncnc21
# How it was run: as §1
# Chain of UniProt Q8WVT3 (Q8WVT3 whole entry, looked up): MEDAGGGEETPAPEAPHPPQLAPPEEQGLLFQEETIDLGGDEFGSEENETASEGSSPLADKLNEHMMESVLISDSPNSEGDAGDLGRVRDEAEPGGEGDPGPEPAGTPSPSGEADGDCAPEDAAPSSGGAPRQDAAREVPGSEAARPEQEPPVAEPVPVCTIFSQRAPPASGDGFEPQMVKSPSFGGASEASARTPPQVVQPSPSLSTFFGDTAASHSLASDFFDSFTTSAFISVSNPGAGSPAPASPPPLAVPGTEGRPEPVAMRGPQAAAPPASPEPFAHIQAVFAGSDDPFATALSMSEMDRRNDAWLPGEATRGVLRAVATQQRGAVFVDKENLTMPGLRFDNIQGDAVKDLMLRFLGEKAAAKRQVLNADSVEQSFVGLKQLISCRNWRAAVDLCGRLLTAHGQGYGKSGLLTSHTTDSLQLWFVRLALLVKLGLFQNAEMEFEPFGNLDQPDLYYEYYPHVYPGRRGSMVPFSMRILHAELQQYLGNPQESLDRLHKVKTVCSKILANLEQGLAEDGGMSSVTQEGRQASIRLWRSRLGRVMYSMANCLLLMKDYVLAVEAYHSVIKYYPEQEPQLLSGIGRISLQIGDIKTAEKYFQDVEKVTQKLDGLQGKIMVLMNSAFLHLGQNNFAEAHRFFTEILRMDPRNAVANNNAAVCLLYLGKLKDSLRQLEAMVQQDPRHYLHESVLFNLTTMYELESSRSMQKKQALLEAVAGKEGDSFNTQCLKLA
# Chain of UniProt Q12815 (Q12815 whole entry, looked up): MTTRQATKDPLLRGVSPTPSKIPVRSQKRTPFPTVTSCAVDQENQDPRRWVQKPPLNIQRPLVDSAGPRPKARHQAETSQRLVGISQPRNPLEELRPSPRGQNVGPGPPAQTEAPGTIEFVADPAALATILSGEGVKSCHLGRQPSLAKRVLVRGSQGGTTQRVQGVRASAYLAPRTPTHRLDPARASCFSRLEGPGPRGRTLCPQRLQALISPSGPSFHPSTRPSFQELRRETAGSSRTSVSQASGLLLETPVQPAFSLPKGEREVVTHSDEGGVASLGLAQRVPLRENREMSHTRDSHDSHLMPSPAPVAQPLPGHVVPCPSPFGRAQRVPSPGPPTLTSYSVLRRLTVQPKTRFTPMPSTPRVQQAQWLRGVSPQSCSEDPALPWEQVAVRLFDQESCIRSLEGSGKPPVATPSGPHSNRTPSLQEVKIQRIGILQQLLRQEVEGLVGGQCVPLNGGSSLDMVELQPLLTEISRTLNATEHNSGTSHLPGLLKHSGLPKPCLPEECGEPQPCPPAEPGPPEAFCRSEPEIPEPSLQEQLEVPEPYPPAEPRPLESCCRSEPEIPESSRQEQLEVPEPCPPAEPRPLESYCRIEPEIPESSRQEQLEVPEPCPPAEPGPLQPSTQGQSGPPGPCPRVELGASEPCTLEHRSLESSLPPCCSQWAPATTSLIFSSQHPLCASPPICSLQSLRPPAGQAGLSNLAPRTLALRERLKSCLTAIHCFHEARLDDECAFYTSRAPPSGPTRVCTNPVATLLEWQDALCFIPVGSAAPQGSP
# Chain of UniProt P21580 (P21580 whole entry, looked up): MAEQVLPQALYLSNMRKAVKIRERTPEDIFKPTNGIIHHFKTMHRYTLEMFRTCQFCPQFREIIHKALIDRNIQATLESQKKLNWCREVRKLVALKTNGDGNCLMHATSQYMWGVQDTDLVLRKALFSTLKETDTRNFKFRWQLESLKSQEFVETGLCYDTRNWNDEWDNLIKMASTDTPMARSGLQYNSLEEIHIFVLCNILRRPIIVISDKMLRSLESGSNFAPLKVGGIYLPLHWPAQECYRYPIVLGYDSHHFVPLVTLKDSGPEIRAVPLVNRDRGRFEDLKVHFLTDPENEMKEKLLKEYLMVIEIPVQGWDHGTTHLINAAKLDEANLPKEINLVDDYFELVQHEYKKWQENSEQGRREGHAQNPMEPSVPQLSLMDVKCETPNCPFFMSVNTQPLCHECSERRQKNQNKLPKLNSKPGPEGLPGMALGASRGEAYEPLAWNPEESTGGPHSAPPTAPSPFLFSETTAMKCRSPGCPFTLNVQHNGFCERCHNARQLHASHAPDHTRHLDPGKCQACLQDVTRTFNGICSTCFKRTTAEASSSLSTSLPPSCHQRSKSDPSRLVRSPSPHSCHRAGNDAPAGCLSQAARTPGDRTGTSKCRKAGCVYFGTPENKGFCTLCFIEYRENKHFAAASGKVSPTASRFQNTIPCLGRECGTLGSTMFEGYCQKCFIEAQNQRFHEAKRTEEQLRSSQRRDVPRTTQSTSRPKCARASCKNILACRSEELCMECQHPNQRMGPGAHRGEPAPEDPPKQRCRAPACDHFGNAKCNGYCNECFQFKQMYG
# Chain of UniProt Q6IPR3 (Q6IPR3 whole entry, looked up): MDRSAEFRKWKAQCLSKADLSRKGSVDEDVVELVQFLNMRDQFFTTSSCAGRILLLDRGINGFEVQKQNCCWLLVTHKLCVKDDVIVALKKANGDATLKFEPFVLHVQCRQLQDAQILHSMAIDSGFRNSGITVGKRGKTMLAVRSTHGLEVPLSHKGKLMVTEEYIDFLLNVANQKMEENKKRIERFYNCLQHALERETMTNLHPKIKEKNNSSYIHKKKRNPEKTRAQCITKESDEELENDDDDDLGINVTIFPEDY
# Chain of UniProt O75382 (O75382 whole entry, looked up): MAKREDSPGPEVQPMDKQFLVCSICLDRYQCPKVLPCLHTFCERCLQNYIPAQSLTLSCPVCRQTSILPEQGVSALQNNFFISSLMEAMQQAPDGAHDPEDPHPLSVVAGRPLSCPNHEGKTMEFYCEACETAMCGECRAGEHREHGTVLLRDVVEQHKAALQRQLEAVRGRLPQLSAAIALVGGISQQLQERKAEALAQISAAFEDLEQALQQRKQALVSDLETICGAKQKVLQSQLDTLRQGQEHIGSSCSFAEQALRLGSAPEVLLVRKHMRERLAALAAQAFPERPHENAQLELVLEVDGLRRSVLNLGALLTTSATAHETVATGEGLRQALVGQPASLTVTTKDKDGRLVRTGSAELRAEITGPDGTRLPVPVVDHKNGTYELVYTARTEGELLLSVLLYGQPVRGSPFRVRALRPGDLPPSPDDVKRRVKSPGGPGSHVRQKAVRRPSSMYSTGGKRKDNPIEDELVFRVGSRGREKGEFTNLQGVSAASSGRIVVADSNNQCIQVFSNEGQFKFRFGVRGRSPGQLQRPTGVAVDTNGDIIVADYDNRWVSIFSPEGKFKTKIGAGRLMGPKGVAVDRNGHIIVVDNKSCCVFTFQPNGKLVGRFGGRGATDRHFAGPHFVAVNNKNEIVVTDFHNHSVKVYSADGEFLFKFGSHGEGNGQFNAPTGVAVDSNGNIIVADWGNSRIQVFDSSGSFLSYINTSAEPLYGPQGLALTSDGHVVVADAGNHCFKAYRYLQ
# Chain of UniProt Q86SX3 (Q86SX3 whole entry, looked up): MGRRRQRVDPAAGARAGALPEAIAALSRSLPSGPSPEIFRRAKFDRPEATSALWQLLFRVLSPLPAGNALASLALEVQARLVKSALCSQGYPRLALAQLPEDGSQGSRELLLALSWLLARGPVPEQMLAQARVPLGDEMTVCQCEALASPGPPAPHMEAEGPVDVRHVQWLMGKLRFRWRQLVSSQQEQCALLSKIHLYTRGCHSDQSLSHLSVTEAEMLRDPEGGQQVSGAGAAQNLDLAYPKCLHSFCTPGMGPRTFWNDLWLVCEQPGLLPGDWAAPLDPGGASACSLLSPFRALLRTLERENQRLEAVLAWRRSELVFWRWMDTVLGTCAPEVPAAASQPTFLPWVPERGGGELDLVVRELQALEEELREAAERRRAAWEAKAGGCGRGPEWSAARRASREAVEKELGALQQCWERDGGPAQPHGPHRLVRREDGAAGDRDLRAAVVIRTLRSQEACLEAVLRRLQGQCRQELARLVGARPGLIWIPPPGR
# Chain of UniProt Q9BZL1 (Q9BZL1 whole entry, looked up): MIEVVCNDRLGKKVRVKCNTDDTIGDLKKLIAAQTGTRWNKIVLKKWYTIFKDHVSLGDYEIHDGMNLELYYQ
# Chain of UniProt O95857 (O95857 whole entry, looked up): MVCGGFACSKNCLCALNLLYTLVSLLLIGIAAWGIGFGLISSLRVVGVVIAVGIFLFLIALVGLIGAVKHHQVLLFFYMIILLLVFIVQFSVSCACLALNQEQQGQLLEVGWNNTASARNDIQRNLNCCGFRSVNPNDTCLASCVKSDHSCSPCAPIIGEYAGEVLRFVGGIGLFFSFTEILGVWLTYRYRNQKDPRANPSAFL
# Chain of UniProt Q5R3I4 (Q5R3I4 whole entry, looked up): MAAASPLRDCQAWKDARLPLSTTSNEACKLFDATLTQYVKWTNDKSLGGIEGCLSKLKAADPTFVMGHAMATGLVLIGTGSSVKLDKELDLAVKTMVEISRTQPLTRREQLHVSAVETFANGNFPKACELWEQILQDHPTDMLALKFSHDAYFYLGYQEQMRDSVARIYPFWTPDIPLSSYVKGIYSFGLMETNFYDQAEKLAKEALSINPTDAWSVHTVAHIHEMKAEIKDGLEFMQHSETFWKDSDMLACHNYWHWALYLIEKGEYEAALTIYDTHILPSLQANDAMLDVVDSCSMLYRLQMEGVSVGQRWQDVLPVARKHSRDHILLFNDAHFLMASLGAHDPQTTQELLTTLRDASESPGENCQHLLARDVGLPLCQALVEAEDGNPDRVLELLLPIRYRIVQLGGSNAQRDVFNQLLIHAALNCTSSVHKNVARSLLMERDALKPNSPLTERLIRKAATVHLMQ
# Chain of UniProt P43897 (P43897 whole entry, looked up): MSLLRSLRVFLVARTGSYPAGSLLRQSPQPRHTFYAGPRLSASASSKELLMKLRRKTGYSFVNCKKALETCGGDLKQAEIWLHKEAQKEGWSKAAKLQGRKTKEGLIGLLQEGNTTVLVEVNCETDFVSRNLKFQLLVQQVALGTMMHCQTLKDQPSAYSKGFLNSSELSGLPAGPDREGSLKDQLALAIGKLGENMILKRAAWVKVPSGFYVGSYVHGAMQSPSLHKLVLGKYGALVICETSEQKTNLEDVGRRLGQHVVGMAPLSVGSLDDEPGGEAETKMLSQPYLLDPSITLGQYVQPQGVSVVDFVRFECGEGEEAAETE
Target,log2 fold change (nilotinib),log2 fold change [1],log2 fold change [2],log2 fold change (quisinostat),log2 fold change (tipifarnib),log2 fold change [3],log2 fold change [4],log2 fold change [5],log2 fold change [6],log2 fold change (vorinostat),log2 fold change (silmitasertib),log2 fold change [7],log2 fold change (entospletinib),log2 fold change (dasatinib),log2 fold change [8]
TUBB4A (UniProt M0QYM7),-0.029,-0.009,0.039,-0.116,0.013,0.107,-0.048,0.126,0.128,-0.431,0.01,-0.062,0.032,–,–
UBAP2L isoform 5 (UniProt Q14157),-0.141,0.015,0.055,0.024,-0.106,0.048,0.01,0.02,0.013,0.126,-0.037,-0.018,-0.042,-0.035,-0.058
TRADD (UniProt Q15628),0.009,-0.02,-0.013,-0.018,0.053,0.044,0.01,0.041,0.034,-0.284,0.021,-0.029,0.059,0.065,-0.002
TSPAN13 (UniProt O95857),-0.067,0.02,0.121,0.034,-0.032,-0.126,0.035,0.132,-0.024,0.104,-0.008,0.008,-0.015,-0.054,-0.35
TSFM (UniProt P43897),-0.013,0.021,-0.028,-0.016,0.002,0.002,0.037,-0.026,0.002,-0.261 (active),0.043,0.035,-0.014,-0.034,0.017
TUBGCP5 (UniProt Q96RT8),0.024,0.04,0.048,0.203,0.012,0.077,-0.68 (active),–,-0.029,–,–,0.042,-0.105,0.119,-0.094
TTC38 (UniProt Q5R3I4),0.02,0.016,0.059,0.293 (active),0.026,-0.036,0.015,0.029,0.017,-0.044,-0.014,-0.022,0.029,0.029,-0.003
TSPAN3 (UniProt O60637),0.004,-0.003,-0.199,–,-0.032,–,-0.098,0.015,-0.124,0.105,-0.056,–,-0.005,0.118,0.033
U2AF1L5 (UniProt P0DN76),-0.033,0.061,0.077,–,-0.01,–,0.009,-0.022,–,-0.363,-0.069,–,0.016,-0.012,0.026
TRAF7 (UniProt Q6Q0C0),0.16,0.027,0.154,-0.035,-0.1,-0.033,–,–,0.052,–,–,0.059,0.058,-0.005,0.163
UBL5 (UniProt Q9BZL1),0.028,0.154,0.018,0.341 (active),0.031,-0.149,–,-0.013,-0.027,-0.078,0.065,0.077,-0.049,0.036,0.027
TYW3 (UniProt Q6IPR3),-0.033,0.017,0.035,-0.126,-0.018,-0.014,0.046,0.017,0.036,-0.694 (active),0,-0.042,-0.001,-0.006,0.027
TEDC1 (UniProt Q86SX3),0.015,-0.016,-0.038,0.161,-0.049,-0.074,0.104,-0.022,–,-0.356 (active),0.068,-0.012,-0.032,0.087,0.05
TRAPPC12 (UniProt Q8WVT3),-0.007,0.025,-0.05,0.003,0.039,-0.018,-0.007,0.013,0.032,-0.258 (active),0.005,0.043,-0.001,0.024,0.038
TROAP (UniProt Q12815),-0.041,0.023,0.037,-0.096,-0.005,0.007,0.031,-0.018,0.003,-0.382 (active),0.003,0.014,-0.057,-0.071,0.043
TNFAIP3 (UniProt P21580),0.038,-0.01,-0.04,0.008,-0.068,0.025,0.01,0.003,–,-0.12,-0.003,0.004,0.044,-0.002,0.033
TXNRD2 (UniProt Q9NNW7),0.063,0.008,0.071,-0.017,-0.005,-0.023,-0.006,-0.05,-0.016,0.125,-0.025,0.029,0.023,0.039,0.015
TK1 (UniProt K7ERV3),-0.024,-0.134,0.086,-0.059,0.059,0.122,–,-0.016,-0.018,0.086,0.01,-0.014,-0.013,-0.114,0.02
UBAP2 (UniProt Q5JV08),-0.211,0.172,0.104,–,0.133,–,–,–,–,–,–,–,–,–,–
TNIK (UniProt C9J338),–,–,–,-0.292,–,-0.043,0.015,-0.068,0.195,0.103,-0.023,0.006,-0.049,-0.055,-0.043
TGFBR1 isoform 2 (UniProt P36897),–,–,–,–,–,–,–,-0.117,–,0,0.076,–,-0.004,–,-0.03
TRIM3 (UniProt O75382),–,–,–,–,–,–,0.623,0.146,-0.304,-0.055,-0.179,–,-0.056,–,–
